Screening results: PubChem, National Center for Advancing Translational Sciences (NCATS)
Only some compounds are listed: those with a hit (about 1.2% of all), similar ones and a draw of the others.
LmPK inhibitor: blocks Leishmania mexicana pyruvate kinase activity. Q27686. Potency, µM (top dose mostly 57.5 µM), for inactives: top-dose activity change, negative = inhibition, usual class: inhibitors. AID 1721. 290,000 tested, 0.37% active. purified LmPK, Kinase-Glo ATP luminescence, 1 h; note: % is set by controls: 0 for no effect and ±100 for the full control effect
Target sequence (Q27686 whole entry, looked up): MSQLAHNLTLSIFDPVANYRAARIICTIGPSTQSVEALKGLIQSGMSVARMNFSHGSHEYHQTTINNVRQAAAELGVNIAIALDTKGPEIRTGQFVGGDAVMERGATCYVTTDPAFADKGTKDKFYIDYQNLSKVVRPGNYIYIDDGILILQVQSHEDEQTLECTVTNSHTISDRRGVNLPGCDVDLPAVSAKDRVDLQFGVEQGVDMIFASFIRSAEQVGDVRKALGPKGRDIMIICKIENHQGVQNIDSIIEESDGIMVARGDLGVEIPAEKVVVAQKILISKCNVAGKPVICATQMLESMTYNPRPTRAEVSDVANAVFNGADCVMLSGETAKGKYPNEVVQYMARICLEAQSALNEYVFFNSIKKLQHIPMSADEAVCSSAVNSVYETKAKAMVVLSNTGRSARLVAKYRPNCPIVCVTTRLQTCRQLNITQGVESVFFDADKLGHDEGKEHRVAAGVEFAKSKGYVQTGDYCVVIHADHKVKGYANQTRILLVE
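Pyruvate kinase activity monitored as ATP production (luciferase luminescence). Conditions: 0.1 nM enzyme, 0.5 mM PEP, 0.1 mM ADP, 1 h, RT; normalized against uninhibited and no-enzyme wells.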
Giardia FBPA inh-1: blocks Giardia fructose-bisphosphate aldolase activity | Potency, µM (top dose mostly 59.6 µM), for the others: top-dose activity, negative = inhibition, usual class: inhibitors | 290,000 tested, 0.71% active | purified Giardia FBPA | AID 2451; note: % is set by controls: 0 for no effect and ±100 for the full control effect; nearly all actives have a fitted effect of over 55% in size
Target sequence (A8B2U2 whole entry, looked up): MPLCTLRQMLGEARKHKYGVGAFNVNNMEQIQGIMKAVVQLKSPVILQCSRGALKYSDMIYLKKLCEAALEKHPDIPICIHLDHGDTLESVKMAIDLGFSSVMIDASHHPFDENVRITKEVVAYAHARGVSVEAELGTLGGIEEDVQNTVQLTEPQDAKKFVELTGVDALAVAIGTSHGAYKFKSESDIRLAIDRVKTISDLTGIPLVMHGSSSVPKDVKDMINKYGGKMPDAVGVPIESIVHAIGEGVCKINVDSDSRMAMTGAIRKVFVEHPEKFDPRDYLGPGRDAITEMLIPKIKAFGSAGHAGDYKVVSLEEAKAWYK
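Giardia FBPA (40 nM reagent) was preincubated 10 min at RT with compound (up to 57.5 uM final), then substrate plus GAPDH/TPI/NAD/arsenate coupling system with diaphorase/resazurin was added; resorufin fluorescence (525/598 nm) was read after 20 min.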
TbPYK inhibitor: T. brucei pyruvate kinase inhibition | Q57TT1 | Potency, µM (highest dose often 76.8 µM), for the others: at the highest dose activity, negative = inhibition, most hits filed as inhibitors | TbPYK enzyme, Kinase-Glo Plus ATP luminescence, 45 min | 410,000 tested, 0.12% active; note: % is set by controls: 0 for no effect and ±100 for the full control effect; nearly all actives have a fitted effect of over 50% in size
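Quantitative HTS: titrated library compounds versus trypanosomal pyruvate kinase in TEA buffer (pH 7.2) containing KCl, MgCl2, BSA and Tween-20. Reactions were initiated with ADP, 130 uM final. Kinase-Glo Plus luminescence was read after 45 min at RT.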
NS1 function inh: inhibitors of influenza NS1 protein function. AID 2326. Potency, µM (series often up to 46.1 µM), for the others: top-dose activity, positive = more growth. 270,000 tested, 0.4% active; calls by dose curve; note: actives are rising curves; nearly all actives have a fitted effect of over 50% in size
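Growth recovery, yeast-based: influenza A NS1 expressed in S. cerevisiae causes slow growth, and suppressors are detected by OD600. The parent strain without NS1 is used as positive control.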
AMA1 RON2 block: inhibitors of Plasmodium falciparum AMA1-RON2 interaction; AlphaScreen AMA1-biotinylated RON2 peptide binding; Potency, µM (top dose mostly 58.2 µM), inactives show at the highest dose activity change, negative = inhibition, actives largely listed as inhibitors; 360,000 tested, 0.2% active; AID 720542;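 note: 0% = vehicle wells and -100% = peptide control; nearly all actives have a fitted effect of over 45% in size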
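AMA1 (3D7) with his tag at 25 nM final met compounds first, then biotinylated RON2 peptide at 25 nM; detection used donor plus acceptor beads, 10 µg/mL apiece, read by AlphaScreen after 30 min at room temperature.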
Giardia growth: blocks growth of Giardia lamblia trophozoites; Giardia lamblia trophozoite growth inhibition; 1,500 tested, 5% active; Potency, µM (top dose mostly 57.5 µM), for inactives: at the highest dose activity change, negative = inhibition, usual class: inhibitors; AID 2785; shares compounds with Giardia FBPA inh-1;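 note: trophozoites exposed to compound for 48 h at 37 °C; % is set by controls: 0 for no effect and ±100 for the full control effect; nearly all actives have a fitted effect of over 70% in size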
Mammal cell tox: counter-screen for Giardia aldolase inhibitors: mammalian cell toxicity; shares compounds with Giardia FBPA inh-1; 1,500 tested, 4% active; mammalian cell viability counter-screen, qHTS; Potency, µM (top dose mostly 57.5 µM), inactives show at the top dose viability change, negative = toxicity, usual class: inhibitors;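 note: Chinese hamster ovary cells used as mammalian cytotoxicity surrogate; viability measured as cellular ATP by luminescence; compound exposure lasted 48 h before reading; % is set by controls: 0 for no effect and ±100 for the full control effect; nearly all actives have a fitted effect of over 60% in size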
Giardia FBPA inh-2: confirmation of Giardia fructose-bisphosphate aldolase inhibitors; purified Giardia aldolase enzyme activity, qHTS; shares compounds with Giardia FBPA inh-1; Potency, µM (series often up to 57.5 µM), for the others: top-dose activity change, negative = inhibition, usual class: inhibitors; 1,500 tested, 5% active; AID 2787; note: % is set by controls: 0 for no effect and ±100 for the full control effect; nearly all actives have a fitted effect of over 45% in size
Rabbit aldolase: selectivity test for Giardia aldolase inhibitors: rabbit aldolase | Rabbit muscle FBPA enzyme inhibition, selectivity counter-screen | Potency, µM (titrated, usually from 57.5 µM), for inactives: top-dose activity, negative = inhibition, usual class: inhibitors | shares compounds with Giardia FBPA inh-1 | 1,500 tested, 4% active; note: % is set by controls: 0 for no effect and ±100 for the full control effect; nearly all actives have a fitted effect of over 60% in size
GAPDH coupling: GAPDH inhibition flagged for Giardia aldolase hits | shares compounds with Giardia FBPA inh-1 | GAPDH coupling enzyme counterscreen, biochemical, qHTS | Potency, µM (top dose mostly 57.5 µM), inactives show top-dose activity change, negative = inhibition, most hits filed as inhibitors | 1,500 tested, 6% active | AID 2795; note: % is set by controls: 0 for no effect and ±100 for the full control effect; nearly all actives have a fitted effect of over 55% in size
* marks the source's active call; other numbers are inactive results; ? = inconclusive; / = not tested or not shown; [ ] = dose if it differs, or a comment. Unless noted, calls come from the whole dose curve; as a rule, active = well fitted curve in the direction sought with a large enough effect; inconclusive = small, poorly fitted or top-dose-only effect, or another doubt; inactive = no such curve, though single readings can be large; an effect the other way counts as inactive or inconclusive. Potency is the fitted concentration of half-maximal effect.

SMILES	LmPK inhibitor	Giardia FBPA inh-1	TbPYK inhibitor	NS1 function inh	AMA1 RON2 block	Giardia growth	Mammal cell tox	Giardia FBPA inh-2	Rabbit aldolase	GAPDH coupling
O=c1ccn(C2OC(COP(=O)(O)OP(=O)(O)OP(=O)(O)O)C(O)C2O)c(=O)[nH]1 (stereo unspecified)	/	-12%	/	/	/	/	/	/	/	/
Cc1ccccc1C(=O)N/N=C/c1ccccn1	-9%	6%	5%	7%	105%	/	/	/	/	/
CC(C)(C)NCC(O)COc1ccc(NC(=O)NC2CCCCC2)cc1 (stereo unspecified)	/	/	2%	/	/	/	/	/	/	/
Oc1ccc(/C=N/Nc2ccnc3cc(Cl)ccc23)c(O)c1O	-11%	14µM*	?	6%	23%	-19%	0%	?	?	?
CSCC[C@H](NC(=O)[C@H](CCCN=C(N)N)NC(=O)[C@@H]1CCCN1C(=O)[C@H](Cc1ccccc1)NC(=O)[C@H](C)NC(=O)[C@H](CC(C)C)NC(=O)[C@H](Cc1ccc(O)cc1)NC(=O)[C@H](CC(N)=O)NC(=O)[C@@H](N)CCSC)C(N)=O	/	5%	/	/	/	/	/	/	/	/
CCN(c1ccccc1)S(=O)(=O)c1ccc(C(=O)Nc2nnc(CSC)o2)cc1	-6%	16µM*	-17%	/	87%	5%[10.4 µM]	-3%	5%	18%	13%
CC(C)(CN)CN	/	/	/	0%	/	/	/	/	/	/
Cc1c(Cl)cccc1NC(=O)Cn1cc(C(=O)C2CCCCC2)c2ccccc21	/	/	-9%	/	/	/	/	/	/	/
CC(=O)Nc1ccc(C2C(C)CCC3C(=O)N4C(CCC(C)[C@@H]4c4ccc(NC(C)=O)cc4)C(=O)N32)cc1 (stereo partly specified)	/	1%[12.9 µM]	/	/	/	/	/	/	/	/
CC1CN(CCCCN2C(=O)c3ccccc3C2=O)CC(C)O1 (stereo unspecified)	1%	22µM*	1%	/	-18%	?	18%	2%	2%	2%
O=C(c1ccc(NC(=O)C2(c3ccccc3)CCCC2)cc1)N1CCOCC1	5%	0%	-2%	-4%	-14%	/	/	/	/	/
C=CCSC1=N/C(=C\C=C\c2ccco2)C(=O)S1	10%	6.3µM*	-5%	-117%	?	16%	14%	-10%	11%	1%
O=C(O)c1ccc(Cl)c(S(=O)(=O)Nc2ccc3[nH]c(=O)[nH]c3c2)c1	8%	?	-5%	6%	0%	21%[38.3 µM]	-13%	18µM*	?	16µM*
CC[C@H](C)[C@H](NC(=O)[C@H](CCC(=O)O)NC(=O)[C@H](CC(N)=O)NC(=O)[C@@H](N)[C@@H](C)O)C(=O)N[C@H](C(=O)N[C@@H](CCC(=O)O)C(=O)N[C@@H](CCC(=O)O)C(=O)N[C@@H](CCC(N)=O)C(=O)N[C@@H](Cc1ccc(O)cc1)C(=O)N[C@H](C(=O)N1CCC[C@H]1C(=O)N[C@@H](CCC(N)=O)C(=O)N[C@@H](CO)C(=O)N[C@@H](CC(C)C)C(=O)N[C@@H](C)C(=O)N[C@H](C(=O)N[C@@H](CC(C)C)C(=O)N[C@@H](CCC(=O)O)C(=O)N[C@@H](CO)C(=O)N[C@H](C(=O)N[C@@H](Cc1ccccc1)C(=O)N[C@@H](CCC(N)=O)C(=O)N[C@@H](CCC(=O)O)C(=O)N[C@@H](CC(C)C)C(=O)NCC(=O)N[C@@H](CCCCN)C(=O)N[C@@H](CC(C)C)C(=O)N[C@H](C(=O)NCC(=O)N1CCC[C@H]1C(=O)N[C@@H](CC(N)=O)C(=O)N[C@@H](CO)C(=O)N[C@@H](CCC(N)=O)C(=O)O)[C@@H](C)O)C(C)C)[C@@H](C)O)[C@@H](C)O)C(C)C	/	0%	/	/	/	/	/	/	/	/
O=C(NC(=S)Nc1ncccn1)c1ccccc1Cl	-5%	3.5µM*	-4%	16%	37%	?	0%	2%	7%	0%
CCOC(=O)C1CCN(C(=O)Nc2ccc3nc(-c4ccco4)c(-c4ccco4)nc3c2)CC1	-7%	?	?	21%	?	/	/	/	/	/
COc1ccc(NS(=O)(=O)c2cc(NC(=O)CCNC(C)=O)ccc2N2CCCCC2)cc1	/	/	-2%	/	-6%	/	/	/	/	/
Cc1c(N=Nc2ccc(O)cc2)c(=O)n(-c2ccccc2)n1C	1%	0%	2%	20%	18%	/	/	/	/	/
O=C(NNC(=O)c1ccc(Cl)cc1Cl)c1cnccn1	3%	20µM*	6%	4%	90%	8.9µM*	-8%	-5%	5%	-1%
CC(/C=N/NC(=O)c1ccccn1)=C\c1ccco1	25µM*	20µM*	-5%	-7%	14%	?	25µM*	?	-25%	?
CCOc1ccc(/C=N/Nc2nc(=O)[nH]nc2C)cc1OC	-23%	20µM*	-5%	/	119%	?	6%	4%	-1%	1%
COc1cccc(NC(=O)c2ccccc2)c1	/	/	-10%	/	2%	/	/	/	/	/
COc1ccc(C(=O)Nc2ccccc2-c2nnn(CC(=O)N3CCOCC3)n2)cc1	-2%	0%	6%	1%	1%	/	/	/	/	/
COC(=O)c1cccc(C23CC4(C2)[C@H](CN(CC2CCCCC2)[C@@H]4c2ccccc2)C3c2ccc(C(F)(F)F)cc2)c1 (stereo partly specified)	/	0%	/	/	/	/	/	/	/	/
CCOC(=O)Cc1csc(NC(=O)CCCc2ccccc2)n1	-5%	35µM*	2%	-1%	11%	-23%	-2%	-17%	-7%	-12%
SMILES	LmPK inhibitor	Giardia FBPA inh-1	TbPYK inhibitor	NS1 function inh	AMA1 RON2 block	Giardia growth	Mammal cell tox	Giardia FBPA inh-2	Rabbit aldolase	GAPDH coupling
Cc1ccc(C(=O)Nc2nnc(-c3ccncc3)o2)cc1	-10%	14µM*	2%	9%	16%	-5%	12%	13%	4%	-13%
CC/C(=N\Nc1ccc([N+](=O)[O-])cc1[N+](=O)[O-])c1ccc(O)cc1	-4%	1%	-4%	-8%	-23%	/	/	/	/	/
Cc1ccc(OCC(=O)Nc2ccccc2C(=O)OCc2cc(=O)n3c(C)csc3n2)cc1	/	/	-9%	/	/	/	/	/	/	/
NC1CCCC[C@H]1N (stereo partly specified)	/	-10%	/	/	/	/	/	/	/	/
NC(=O)c1c(NC(=O)Cc2ccccc2)sc2c1CCN(Cc1ccccc1)C2	4%	13µM*	-1%	-5%	-3%	?	-9%	-3%	1%	-24%
CC1=NN(C(N)=S)C(=O)C1N=Nc1cccc(C)c1 (stereo unspecified)	2%	7%	-1%	-55%	104%	/	/	/	/	/
CC(/C=N/Nc1nnc(C)c(=O)[nH]1)=C\c1ccccc1	4%	-5%	-8%	27%	1%	/	/	/	/	/
COc1ccc(CNc2ncc(-c3cccc([N+](=O)[O-])c3)n2C)c(OC)c1OC	0%	25µM*	3%	-15%	?	?	-12%	-4%	-4%	4%
